Most compounds without a hit are left out; they make up all but 19% or so of the library.
TDP1 cell CPT – qHTS for Inhibitors of human tyrosyl-DNA phosphodiesterase 1 (TDP1): qHTS in cells in presence of CPT. chicken DT40 Tdp1-/-;hTDP1 cells + 20 nM CPT, ATP luminescence, 48 h. Potency, µM (highest dose often 46.2 µM), inactives show at the highest dose activity change, negative = growth inhibition, most hits filed as inhibitors. hit rate 12% among 420,000; further: potency means the concentration at half of the fitted maximal effect; nearly all actives have a fitted effect of over 55% in size
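Chicken DT40 Tdp1-/- cells complemented with human TDP1, 400 cells/well, exposed to compounds plus 20 nM camptothecin for at least 48 h at 37 C; viability read as ATP content by CellTiter-Glo luminescence.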
Giardia kill – Small Molecules that selectively kill Giardia lamblia: qHTS. Giardia lamblia trophozoite viability. activity change, % at 7.66 µM, hits read low. hit rate 0.15% among 340,000. AID 540267, 2011; in the data active means activity change below about -80%; inconclusive means between about -30% and that limit;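 further: parasites exposed to compound for two days anaerobically before the ATP read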
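Trophozoite viability was measured as ATP-dependent luminescence, read 15-30 min after reagent addition. Before that, parasites at 100 cells/well were exposed to compounds for 48 h, anaerobically, at 37 deg C.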
TDP1 cell noCPT – qHTS for Inhibitors of human tyrosyl-DNA phosphodiesterase 1 (TDP1): qHTS in cells in absence of CPT; DT40 Tdp1-/- hTDP1 cells, no CPT, ATP luminescence, 48 h; Potency, µM (titrated, usually from 46.2 µM), for inactives: at the top dose activity change, negative = growth inhibition, actives largely listed as inhibitors; hit rate 15% among 420,000; AID 686978, 2013; further: potency means the concentration at half of the fitted maximal effect; nearly all actives have a fitted effect of over 55% in size
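DT40 Tdp1-/-;hTDP1 cells, no CPT (DMSO vehicle only), 400 cells/well; compounds pin-transferred; ≥48 hr, 37 °C; CellTiter-Glo 30 min RT dark, luminescence read.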
ELG1 repair inh – qHTS screen for small molecules that inhibit ELG1-dependent DNA repair in human embryonic kidney (HEK293T) cells expressing luciferase-tagged ELG1. HEK293T ELG1-luciferase reporter, luminescence, 16 h; DNA damage induced by 5-fluorouridine. Potency, µM (series often up to 46.1 µM), without a hit: at the highest dose activity change, negative = inhibition, hits mostly inhibitors. hit rate 2.3% among 330,000; further: potency means the concentration at half of the fitted maximal effect; nearly all actives have a fitted effect of over 55% in size
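Luminescence from the luciferase reporter, measured 30 min after ONE-Glo reagent at room temperature, was the read-out. Beforehand, 2,000 cells per well were exposed for 16 hr at 37 °C to 5-fluorouridine together with compound or vehicle.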
TDP1 block – qHTS Assay for Inhibitors of Tyrosyl-DNA Phosphodiesterase (TDP1) | Tyrosyl-DNA phosphodiesterase 1 (Homo sapiens), Q9NUW8 | recombinant TDP1, AlphaScreen DNA substrate cleavage | Potency, µM (doses to about 130 µM), for inactives: at the top dose activity change, negative = inhibition, actives largely listed as inhibitors | hit rate 0.28% among 350,000 | AID 485290, 2010; further: potency means the concentration at half of the fitted maximal effect; nearly all actives have a fitted effect of over 40% in size
Target sequence (Q9NUW8 whole entry, looked up): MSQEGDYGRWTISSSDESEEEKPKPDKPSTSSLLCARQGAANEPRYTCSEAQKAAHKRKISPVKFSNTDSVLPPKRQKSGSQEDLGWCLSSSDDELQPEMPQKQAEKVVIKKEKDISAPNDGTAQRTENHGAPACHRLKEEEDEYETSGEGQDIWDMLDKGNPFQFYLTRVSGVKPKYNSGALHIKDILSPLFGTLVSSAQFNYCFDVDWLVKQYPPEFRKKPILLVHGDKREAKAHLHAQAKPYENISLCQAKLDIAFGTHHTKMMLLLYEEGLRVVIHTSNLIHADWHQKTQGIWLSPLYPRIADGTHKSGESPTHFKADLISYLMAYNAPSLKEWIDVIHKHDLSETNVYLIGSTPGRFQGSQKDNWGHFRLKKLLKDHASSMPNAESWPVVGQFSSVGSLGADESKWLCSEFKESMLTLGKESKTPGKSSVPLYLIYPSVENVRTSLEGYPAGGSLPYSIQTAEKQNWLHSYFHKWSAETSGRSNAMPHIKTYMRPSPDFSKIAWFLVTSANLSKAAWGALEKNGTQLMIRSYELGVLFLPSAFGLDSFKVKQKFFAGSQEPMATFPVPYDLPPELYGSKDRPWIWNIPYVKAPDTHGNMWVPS
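Enzyme-compound mixtures sat 15 min at room temperature, followed by a 5 min reaction with 15 nM final substrate and 10 min with AlphaScreen beads. Recombinant human Tdp1 was used at 1 nM final.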
IL1B secr inh – qHTS for Inhibitors of Inflammasome Signaling: IL-1-beta AlphaLISA Primary Screen | THP-1 LPS/ATP IL-1B secretion, AlphaLISA, 16 h; stronger effect = lower value | activity change, % at 57.5 µM | hit rate 4.7% among 360,000; in the data active means activity change below about -50%; inconclusive means mostly about -30% to -49%
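THP-1 cells pretreated 1 hr with compounds (up to 57.5 uM final), then stimulated with LPS (250 ng/mL final) plus ATP (1.25 mM final); secreted IL-1B measured by AlphaLISA after 16 hr, decreased signal indicating inhibition.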
Numbers without * were called inactive; [ ] = another dose, or the depositor's remark. Unless noted, the call rests on the fitted dose curve; in most records, active means well fitted curve in the direction sought with a large enough effect; inconclusive means small, poorly fitted or top-dose-only effect, or another doubt; inactive means no such curve, though single readings can be large; an effect the other way counts as inactive or inconclusive. On the % scale 0 is the no-effect control and ±100 the full control effect.

For CCCOc1ccc(C(=O)N2CCN(Cc3ccc4c(c3)OCO4)CC2)cc1 the results were TDP1 cell CPT -0.8%, Giardia kill 9.4, TDP1 cell noCPT -28.4%, ELG1 repair inh -14.5% and IL1B secr inh inconclusive.
`O=C(N/N=C/c1ccc(O)cc1O)c1ccc(NC(=O)C2CCCCC2)cc1` gave TDP1 cell CPT 6.51µM*, Giardia kill 9.2, TDP1 cell noCPT 7.31µM*, ELG1 repair inh 7.6%, TDP1 block -2.4% and IL1B secr inh 266.5.
COc1cc2c(cc1OC)CN(C(=O)c1ccc(OC)c(S(=O)(=O)N3CCCC3)c1)CC2 was read as TDP1 cell CPT inconclusive, Giardia kill 3.8, TDP1 cell noCPT 29.1µM*, ELG1 repair inh -6.7%, TDP1 block 11.1% and IL1B secr inh -7.8.
Screening Nc1c2ccccc2nc2c(O)cccc12 returned TDP1 block 13.8%[21 µM].
Screening CN(C)CCCN(C(=O)c1ccc(C(=O)c2ccccc2)cc1)c1nc2ccc(F)cc2s1 returned TDP1 cell CPT inconclusive, Giardia kill -16.8, TDP1 cell noCPT inconclusive, ELG1 repair inh inconclusive, TDP1 block 6.4% and IL1B secr inh -26.7.
Screening Cc1cc(C(=O)CSc2nnc(CCC(N)=O)n2C)c(C)n1C1CC1 returned TDP1 cell CPT -16.7%, Giardia kill 2.1, TDP1 cell noCPT -9.2%, ELG1 repair inh 10.7%, TDP1 block -4.4% and IL1B secr inh -1.7.
Screening CCCCC(=O)N1C/C=C\[C@H](c2ccc(OC)cc2)N(Cc2ccc(F)cc2)C(=O)[C@@H]1C returned TDP1 cell CPT inconclusive, Giardia kill 22.4, TDP1 cell noCPT 16.4µM* and IL1B secr inh 8.2.
Screening O=C(CCCN1C(=O)C(c2ccccc2)Oc2cccnc21)NCc1ccccc1F (stereo not given) returned TDP1 cell CPT 16.4µM*, Giardia kill 24.2, TDP1 cell noCPT inconclusive, ELG1 repair inh 9.7%, TDP1 block 1.3% and IL1B secr inh -22.4.
For CC[C@@]1(c2cccc(C)c2)C(=O)N(C(=O)OC)N1C(=O)OC the results were TDP1 cell CPT 18.4µM*, Giardia kill 5.9, TDP1 cell noCPT 18.4µM*, ELG1 repair inh inconclusive and IL1B secr inh -88.3*.
`CCOc1ccc(-n2ccn(CC(=O)NCCc3ccccc3)c(=O)c2=O)cc1` gave TDP1 cell CPT -10.1%, Giardia kill 10.3, TDP1 cell noCPT -14.7%, ELG1 repair inh 27.1% and IL1B secr inh 8.8.
Screening CCCN(CC(=O)Nc1ccc(Cl)cc1Cl)C(=O)/C=C/c1cccc([N+](=O)[O-])c1 returned TDP1 cell CPT inconclusive, Giardia kill 7.2, TDP1 cell noCPT 29.1µM*, ELG1 repair inh inconclusive, TDP1 block 2.6% and IL1B secr inh inconclusive.
COc1cc(/C=N/NC(=O)COc2ccc([N+](=O)[O-])cc2)ccc1OCC(=O)N1CCOCC1 was read as TDP1 cell CPT -19.1%, Giardia kill 3.6, TDP1 cell noCPT 16.4µM*, ELG1 repair inh -28.4% and IL1B secr inh -9.0.
`OCCC1CN(CCCc2ccccc2)CCN1Cc1ccc(F)cc1` (stereo not given) gave TDP1 cell CPT 0.3%, Giardia kill -6.6, TDP1 cell noCPT -25.1%, ELG1 repair inh -0.1% and IL1B secr inh -15.6.
`NC(C(=O)O)c1cccc(O)c1` (stereo not given) gave TDP1 cell CPT 10.4%, TDP1 cell noCPT -10.8% and TDP1 block 1.2%.
Screening O=C(O)c1cc(-c2ccc(/C=N/N3C(=O)C4C5C=CC(C6CC56)C4C3=O)o2)ccc1Cl (stereo not given) returned TDP1 cell CPT 13.4%, Giardia kill 3.4, TDP1 cell noCPT 3.0%, ELG1 repair inh inconclusive, TDP1 block inconclusive and IL1B secr inh 31.2.
